Test results from the supplement of paper PMC13094657.
Where a name gives a salt, the structure may show the parent alone. ± gives the standard deviation of the averaged measurements.

Legend:
MDA-MB-231 [1] = assay: cell viability relative to vehicle unstimulated control (fraction); higher = more viable cells; settings: pre-treatment time: 18 h then 24 h IFNg/TNF
MDA-MB-231 [2] = assay: kynurenine production, fold change vs DMSO IFNg/TNF control; higher = more kynurenine produced (less inhibition); settings: pre-treatment time: 18 h then 24 h IFNg/TNF
Method in brief: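 After trichloroacetic acid and p-dimethylaminobenzaldehyde treatment, supernatants were read at 492 nm, with 0–100 μM standards. These came from MDA-MB-231 cells (7 × 10^4/well, 96-well plates) pre-treated 18 h with natural products in 0.1% DMSO and then exposed 24 h to IFNγ (1 U/ml) and TNF (6.25 ng/ml) at 37°C. Values for kynurenine production are fold changes over same-plate cytokine-stimulated vehicle wells, averaged over duplicate plates in the first screening round.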
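Wherever cell viability relative to vehicle unstimulated control is given: viability of the cells left after supernatant collection, read with Deep Blue dye added for 4 h, as absorbance at 570 nm minus 600 nm.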

Structure (SMILES): CC(C)C1=CC(=O)[C@@](C)(C2[C@H](O)C[C@@]3(C)[C@@H]4CC=C5[C@@H](CC[C@@H](OC6OCC(O)C(O)C6OC6OC(C)C(O)C(O)C6O)C5(C)C)[C@]4(C)C(=O)C[C@]23C)O1 (some centres not stated) [Picfeltarraenin IA] (compound dose: 10 uM)
- cell viability (MDA-MB-231 [1]): 0.9887 ± 0.0091
- kynurenine production (MDA-MB-231 [2]): 0.901 ± 0.11

Structure (SMILES): CC(C)=CCCC(C)(O)C1CCC2(C)C1C(O)CC1C3(C)CCC(OC4OC(CO)C(O)C(O)C4O)C(C)(C)C3CCC12C [20(R)-Ginsenoside Rh2] (compound dose: 10 uM)
- cell viability (MDA-MB-231 [1]): 1.08 ± 0.052
- kynurenine production (MDA-MB-231 [2]): 0.958 ± 0.21

Structure (SMILES): Cc1cc(O)c2c(=O)c3c(O)cc(O)c4c5c(O)cc(O)c6c(=O)c7c(O)cc(C)c8c1c2c(c34)c(c78)c65 [Hypericin] (compound dose: 10 uM)
- cell viability (MDA-MB-231 [1]): 0.0887 ± 0.085
- kynurenine production (MDA-MB-231 [2]): 0.103 ± 0.063

Structure (SMILES): CN1[C@@H]2CC[C@H]1C[C@@H](OC(=O)[C@H](CO)c1ccccc1)C2 [Hyoscyamine hydrobromide] (compound dose: 10 uM)
- cell viability (MDA-MB-231 [1]): 1.03 ± 0.024
- kynurenine production (MDA-MB-231 [2]): 0.743 ± 0.061

Structure (SMILES): COc1cc(C2OCC3C(c4cc(OC)c(O[C@@H]5O[C@H](CO)[C@@H](O)[C@H](O)[C@H]5O)c(OC)c4)OCC23)cc(OC)c1O[C@H]1O[C@@H](CO)[C@H](O)[C@@H](O)[C@@H]1O (some centres not stated) [Eleutheroside E] (compound dose: 10 uM)
- cell viability (MDA-MB-231 [1]): 0.947 ± 0.033
- kynurenine production (MDA-MB-231 [2]): 0.784 ± 0.071

Structure (SMILES): C=C1[C@H](OC(=O)c2ccccc2)C[C@H]2[C@@H](/C=C(\C)C(=O)[C@@]3(OC(C)=O)C[C@H](C)[C@H](OC(=O)c4ccccc4)[C@@H]3[C@H]1OC(C)=O)C2(C)C [Euphorbia Factor L2] (compound dose: 10 uM)
- cell viability (MDA-MB-231 [1]): 0.847 ± 0.044
- kynurenine production (MDA-MB-231 [2]): 0.5 ± 0.15

Structure (SMILES): C=C1[C@@H]2CC[C@H]3[C@]4(C)C[C@H](O[C@@H]5O[C@H](CO)[C@@H](OS(=O)(=O)O)[C@H](OS(=O)(=O)O)[C@H]5OC(=O)CC(C)C)CC(C(=O)O)(C(=O)O)[C@H]4CC[C@]3(C2)[C@H]1O [Carboxyatractyloside (dipotassium)] (compound dose: 10 uM)
- cell viability (MDA-MB-231 [1]): 1.03 ± 0.071
- kynurenine production (MDA-MB-231 [2]): 0.825 ± 0.43

Structure (SMILES): CC1=C[C@]23C(=O)[C@@H](C=C(CO)[C@@H](O)[C@]2(O)[C@H]1O)[C@H]1[C@@H](C[C@H]3C)C1(C)C [Ingenol] (compound dose: 10 uM)
- cell viability (MDA-MB-231 [1]): 0.906 ± 0.051
- kynurenine production (MDA-MB-231 [2]): 0.846 ± 0.12

Structure (SMILES): COc1ccc2c(c1O)-c1c(O)c(OC)cc3c1[C@H](C2)N(C)CC3 [Corytuberine] (compound dose: 10 uM)
- cell viability (MDA-MB-231 [1]): 0.829 ± 0.025
- kynurenine production (MDA-MB-231 [2]): 0.889 ± 0.11

Structure (SMILES): CC(C)(C)[C@]1(O)CC2OC(=O)CC23C(=O)OC2OC(=O)[C@H](O)C231 (some centres not stated) [Bilobalide] (compound dose: 10 uM)
- cell viability (MDA-MB-231 [1]): 1.01 ± 0.015
- kynurenine production (MDA-MB-231 [2]): 0.774 ± 0.031

Structure (SMILES): C=C(C)C(=O)O[C@H]1[C@@H]2[C@H](C)C(=O)O[C@@H]2C[C@@H](C)[C@@H]2C=CC(=O)[C@]21C [Arnicolide D] (compound dose: 10 uM)
- cell viability (MDA-MB-231 [1]): 0.784 ± 0.08
- kynurenine production (MDA-MB-231 [2]): 0.153 ± 0.067

Structure (SMILES): C[C@@H]1CC[C@@]2(OC1)O[C@H]1C[C@H]3[C@@H]4CC=C5C[C@@H](O[C@@H]6O[C@H](CO)[C@@H](O[C@@H]7O[C@@H](C)[C@H](O[C@@H]8O[C@@H](C)[C@H](O)[C@@H](O)[C@H]8O)[C@@H](O)[C@H]7O)[C@H](O)[C@H]6O[C@@H]6O[C@@H](C)[C@H](O)[C@@H](O)[C@H]6O)CC[C@]5(C)[C@H]4CC[C@]3(C)[C@H]1[C@@H]2C [Formosanin C] (compound dose: 10 uM)
- cell viability (MDA-MB-231 [1]): -0.00547 ± 0.0077
- kynurenine production (MDA-MB-231 [2]): 0.125 ± 0.075

Structure (SMILES): C/C=C(/C)C(=O)O[C@H]1[C@@H]2[C@H](C)C(=O)O[C@@H]2C[C@@H](C)[C@@H]2C=CC(=O)[C@]21C [Brevilin A] (compound dose: 10 uM)
- cell viability (MDA-MB-231 [1]): 0.75 ± 0.035
- kynurenine production (MDA-MB-231 [2]): 0.132 ± 0.017

Structure (SMILES): CO[C@H]1CCN2[C@@H]3C=CC4=CC(=O)O[C@]4(C3)[C@@H]2C1 [Securitinine] (compound dose: 10 uM)
- cell viability (MDA-MB-231 [1]): 0.983 ± 0.035
- kynurenine production (MDA-MB-231 [2]): 0.734 ± 0.084

Structure (SMILES): CC1=C(O)C(=O)C=C2C1=CC=C1[C@@]2(C)CC[C@@]2(C)[C@@H]3C[C@](C)(C(=O)O)CC[C@]3(C)CC[C@]12C [Tripterin] (compound dose: 10 uM)
- cell viability (MDA-MB-231 [1]): 0.0346 ± 0.01
- kynurenine production (MDA-MB-231 [2]): 0.119 ± 0.017

Structure (SMILES): C=C1[C@@H]2CCC3[C@@](CC[C@@H]4[C@H](C(=O)O)C[C@@H](O[C@@H]5O[C@H](CO)[C@@H](OS(=O)(=O)O)[C@H](OS(=O)(=O)O)[C@H]5OC(=O)CC(C)C)C[C@@]34C)(C2)[C@@H]1O (some centres not stated) [Atractyloside (potassium salt)] (compound dose: 10 uM)
- cell viability (MDA-MB-231 [1]): 0.797 ± 0.18
- kynurenine production (MDA-MB-231 [2]): 0.945 ± 0.02
